# Source: PubChem BioAssay
# A selection: hits, their analogues and other compounds. The true share with any hit is near 1.1%.
# Mtb BioA inh: inhibitors of Mycobacterium tuberculosis BioA enzyme. AID 602481. purified M. tuberculosis BioA enzyme, plate reader. inhibition, % at 9.99 µM. 360,000 compounds, 0.096% hits; in the data active = inhibition above about 40%; inconclusive = no clear call, values can overlap the other calls
# 3CLpro inhibitor: SARS-CoV 3CLpro protease inhibition. 290,000 compounds, 0.14% hits. inhibition, % at 6 µM. recombinant SARS-CoV 3CLpro, quenched FRET peptide cleavage; in the data active = inhibition above about 12%
# Y pestis TopoI: blocks Yersinia pestis topoisomerase I activity; Y. pestis Topo-I cleavage product accumulation, plate reader; activity, % at 10 µM; 360,000 compounds, 0.064% hits; AID 504884; in the data active = activity above about 50%, passing the limit was not always enough; inconclusive = no clear call, values can overlap the other calls
# MazF activator: activators of E. coli MazEF toxin-antitoxin RNase; FAM/BHQ RNA-DNA oligo cleavage fluorescence, 5 h; activation, % at 20 µM; 350,000 compounds, 0.32% hits; in the data active = activation above about 50%
# Target sequence (P0AE70 whole entry, looked up): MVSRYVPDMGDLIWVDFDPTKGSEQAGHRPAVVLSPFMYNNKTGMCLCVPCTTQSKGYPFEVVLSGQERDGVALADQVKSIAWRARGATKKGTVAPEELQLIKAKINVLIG
# BJeLR lethal: kills HRASV12-expressing BJeLR cells; BJeLR (HRASV12) viability, CellTiter-Glo ATP luminescence, 48 h; inhibition, % (no concentration beside the values); 300,000 compounds, 0.17% hits; in the data active = inhibition above about 50%; inconclusive = no clear call, values can overlap the other calls
# PfHsp40 yeast: rescue of PfHsp40-mediated yeast toxicity; S. cerevisiae expressing PfHsp40, growth rescue, ATP luminescence; growth rescue, % at 12.5 µM; 340,000 compounds, 0.68% hits; AID 504582; in the data active = growth rescue above about 28%, passing the limit was not always enough; inconclusive = no clear call, values can overlap the other calls;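 also: yeast W303a lacking pdr1 and pdr3 grown in galactose medium; growth measured after three days at 30 °C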
# The depositor's hits bear a star; i = inactive; ? = inconclusive; · = no result given.
SMILES,Mtb BioA inh,3CLpro inhibitor,Y pestis TopoI,MazF activator,BJeLR lethal,PfHsp40 yeast
COc1ccc(C(=O)c2no[n+]([O-])c2C(=O)c2ccc(OC)cc2)cc1,·,1,-4,-2,-8,1
Cc1ccc(-n2nc(C)cc2Nc2ncc(Cl)cc2Cl)cc1,1,3,3,-2,-3,93*
O=C(O)c1ccccc1-c1c2cc(I)c(=O)c(I)c-2oc2c(I)c(O)c(I)cc12,-328,·,2,i,·,34*
CC(C)NC(=O)CSc1nc(-c2ccccc2)cs1,·,0,-8,3,4,0
CC(=O)c1c(C(C)=O)c(C)n(-c2cccc([N+](=O)[O-])c2)c1C,·,-4,1,-10,6,-2
Cc1cc(C(=O)Nc2cccc3c2O[C@H](CN(C)Cc2ccc(C(=O)O)cc2)[C@H](C)CN([C@@H](C)CO)C3=O)n(C)n1,-4,·,·,·,·,·
COC(=O)c1sc(N)c(C(=O)OC)c1CSc1nnnn1C,6,-4,-1,-20,-6,0
Cc1cc(N/N=C/c2ccc(O)c(C)c2O)nc(-c2ccccc2O)n1,-2,2,4,12,29,73*
O=C(CN1CCOCC1)N[C@@H]1CC[C@@H](CCNC(=O)C2CCC2)O[C@@H]1CO,-2,·,·,·,·,·
N#C/C(=C(/O)COC(=O)Cc1c[nH]c2ccccc12)c1nc2ccccc2[nH]1,2,0,3,6,5,80*
N#Cc1nc(-c2ccc(Cl)cc2)oc1NCCc1ccccn1,-1,2,0,-8,-2,67*
Clc1ccc(CN2CCC(Cc3ccccc3)CC2)cc1,·,3,3,-10,1,2
O=C(COC(=O)c1ccc([N+](=O)[O-])o1)Nc1ncc(Cl)cc1Cl,·,·,-5,5,·,49*
O=C(COc1cccc(Cl)c1)N/N=C\c1cc2ccccc2nc1Cl,-1,-1,-2,148*,-1,-1
CSCCC(NC(=O)COc1ccccc1)C(=O)N(C)Cc1c(F)cccc1Cl (stereo not drawn),0,·,24,9,·,·
Cc1ccc(NP(=O)(Oc2ccccc2F)Oc2ccccc2F)cc1,-1,10,49,-4,9,19
COc1cc(C(=O)Nc2ccc(Br)cc2C(=O)c2ccccc2)cc(OC)c1OC,·,0,2,-58,-8,81*
COc1ccc(Cn2c(=O)[nH]c3cc(C(=O)NC4CCCC4)ccc3c2=O)cc1,0,1,5,-13,-8,-1
CCCCN(C)S(=O)(=O)c1cc2c(cc1Br)CCN2C(=O)C1CC1,1,·,38,-3,·,123*
C[C@@H]1CN([C@@H](C)CO)C(=O)c2cc(NS(=O)(=O)c3ccc(F)cc3)ccc2O[C@H]1CN(C)S(C)(=O)=O,-1,·,·,·,·,·
CC(C)c1ccc(C2C3=C(COC3=O)Nc3cc4c(cc32)OCO4)cc1 (stereo not drawn),0,-5,3,12,58*,0
Nc1cc(Cl)ccc1N1CCCCC1,·,-1,5,5,11,-1
COc1cccc(NC(=O)N[C@@H]2CC[C@@H](CC(=O)Nc3ccccc3)O[C@H]2CO)c1,0,·,·,·,·,·
O=C(C[C@@H]1C=C[C@@H](NC(=O)CCN2CCCCC2)[C@H](CO)O1)NCc1ccc(Cl)c(Cl)c1,0,·,·,·,·,·
CCCC(C(=O)c1ccccc1)n1cncn1 (stereo not drawn),0,-2,-8,-1,-8,-1
SMILES,Mtb BioA inh,3CLpro inhibitor,Y pestis TopoI,MazF activator,BJeLR lethal,PfHsp40 yeast
O=C(Cc1ccc(Br)cc1)N1CCOCC1,-1,-3,-4,14,-10,36*
C[C@H](CO)N1C[C@H](C)[C@@H](CN(C)C(=O)CCCN(C)C)OCCCC[C@H](C)Oc2ccc(NC(=O)Nc3ccc(C(F)(F)F)cc3)cc2C1=O,3,·,·,·,·,·
C=C(C)C1Cc2nc(N)nc(C)c2C1 (stereo not drawn),0,2,1,0,9,-1
COc1ccc(CN(C)C[C@@H]2OCCCC[C@@H](C)Oc3ccc(NC(=O)c4ccccc4)cc3C(=O)N([C@H](C)CO)C[C@H]2C)cc1,1,·,·,·,·,·
CCOC(=O)c1sc(=S)n(-c2cc(OC)ccc2OC)c1N,·,-3,-2,7,2,200*
C[C@@H]1CN([C@@H](C)CO)C(=O)CCCn2cc(nn2)CO[C@@H]1CN(C)S(=O)(=O)c1ccccc1,0,·,·,·,·,·
Cc1cccc(NC(=O)c2ccc(NCC3CCCO3)c([N+](=O)[O-])c2)n1 (stereo not drawn),·,-2,-8,7,10,3
C[C@H](CO)N1C[C@H](C)[C@@H](CN(C)C(=O)C2CCC2)Oc2ncc(-c3ccc(F)cc3)cc2C1=O,-1,·,·,·,·,·
Nc1cc2c(cc1Br)-c1ccccc1C2=NO,1,·,6,11,·,47*
c1ccc(-c2nc(-c3ccccn3)no2)cc1,1,-5,0,9,14,-1
COc1ccc(NC(=O)Nc2ccc3c(c2)C(=O)N([C@@H](C)CO)C[C@@H](C)[C@H](CN(C)S(=O)(=O)c2cn(C)cn2)OCCCC[C@H](C)O3)cc1,2,·,·,·,·,·
COc1ccc(C(=O)n2nc(-c3ccco3)nc2SC)cc1OC,1,1,9,109*,-15,-1
O=C(N/N=C/c1cccc([N+](=O)[O-])c1)C1COc2ccccc2O1 (stereo not drawn),·,-5,1,2,4,0
CCc1ccc(OCc2n[nH]c(=S)n2C(C)CCCC(C)C)cc1 (stereo not drawn),·,-3,63*,-11,7,57*
Cc1cccc(C)c1NC(=O)CSc1nnc(NC(=O)CN2CCOCC2)s1,-1,3,-1,-3,1,64*
CC=Cc1ccc2n(c1=O)C[C@@H]1[C@@H](CO)[C@H](C(=O)NCCC)N(C(=O)CC)[C@H]21 (mixture of isomers),-1,·,·,·,·,·
C=CCC[C@H](Cc1ccc(F)cc1)C(=O)OC[C@@H](Cc1c[nH]c2ccccc12)NC(=O)[C@@H](CC=C)CC(=O)N[C@@H](CO)Cc1ccccc1,-1,·,18,3,·,19
Cc1ccc(-n2c(O)c(/C=N/NC(=O)C3COc4ccccc4O3)c3ccccc3c2=O)cc1 (stereo not drawn),6,-3,2,-8,8,205*
Nc1nc(N)c2c(ccc3nccc32)[nH]1,0,-5,-12,-5,66*,0
CCCC(=O)Nc1ccc2c(c1)OC[C@H](C)N(Cc1ccccc1F)C[C@H](C)[C@@H](OC)CN(C)C2=O,-1,·,·,·,·,·
O=C(CSc1nc(-c2ccccc2)nc2ccccc12)Nc1nccs1,-2,0,5,136*,-17,-1
Cc1ccc2nc(Nc3nc(CSc4nnc(C)s4)cc(=O)[nH]3)nc(C)c2c1,·,9,58*,-17,-1,0
